Assay results from the supplement of paper PMC6555819.

Columns and labels:
Test in all cases: PBM binding z-score (relative to random genomic background probes); higher = stronger binding; sequences stand for … in GC…GCGATTGACAGCGTAGAATGAAGG
[1] = tested on: FXR:RXRa (NR concentration 270 nM, RXRa partner concentration 90 nM)
Procedure, shortened: (§1)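 For binding z-scores, the reference was random background probes on custom Agilent 4×180K protein-binding microarrays. These arrays were incubated 1 h with ligand-free nuclear receptor dimers in PBS pH 7.4, 2% milk, 0.02% Triton X-100, 1 mM DTT, 0.2 mg/mL BSA and 0.4 mg/ml salmon testes DNA. Fluorescence was scanned after antibody detection of each partner (one per run) and regression-normalized.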

[2] = tested on: LXRa:RXRa (NR concentration 270 nM, RXRa partner concentration 90 nM)
Procedure, shortened: as §1

[3] = tested on: LXRa homodimer (NR concentration 270 nM)
Procedure, shortened: as §1

[4] = tested on: LXRb:RXRa (NR concentration 270 nM, RXRa partner concentration 90 nM)
Procedure, shortened: as §1

[5] = tested on: LXRb homodimer (NR concentration 270 nM)
Procedure, shortened: as §1

[6] = tested on: PPARa:RXRa (NR concentration 270 nM, RXRa partner concentration 90 nM)
Procedure, shortened: as §1

[7] = tested on: PPARg:RXRa (NR concentration 180 nM, RXRa partner concentration 90 nM)
Procedure, shortened: as §1

[8] = tested on: PPARg:RXRa 270nM:90nM, anti-RXR (NR concentration 270 nM, RXRa partner concentration 90 nM)
Procedure, shortened: as §1

[9] = tested on: PPARg:RXRa 30nM:10nM, anti-RXR (NR concentration 30 nM, RXRa partner concentration 10 nM)
Procedure, shortened: as §1

[10] = tested on: PPARg:RXRa 90nM:30nM, anti-RXR (NR concentration 90 nM, RXRa partner concentration 30 nM)
Procedure, shortened: as §1

[11] = tested on: PPARg:RXRa DBDmut IVT, anti-RXR (DBD mutation: RXRa K156A/R161A, NR concentration 270 nM, RXRa partner concentration 90 nM)
Procedure, shortened: as §1

[12] = tested on: PPARg:RXRa IVT, anti-PPARg (NR concentration 270 nM, RXRa partner concentration 90 nM)
Procedure, shortened: as §1

[13] = tested on: PPARg DBDmut:RXRa IVT, anti-PPARg (DBD mutation: PPARg1 K132A/R137A, NR concentration 270 nM, RXRa partner concentration 90 nM)
Procedure, shortened: as §1

[14] = tested on: PPARg DBDmut IVT, anti-PPARg (DBD mutation: PPARg1 K132A/R137A, NR concentration 270 nM)
Procedure, shortened: as §1

[15] = tested on: PPARg homodimer (NR concentration 180 nM)
Procedure, shortened: as §1

[16] = tested on: PXR:RXRa (NR concentration 270 nM, RXRa partner concentration 90 nM)
Procedure, shortened: as §1

[17] = tested on: PXR homodimer (NR concentration 270 nM)
Procedure, shortened: as §1

[18] = tested on: RARa:RXR (NR concentration 270 nM, RXRa partner concentration 90 nM)
Procedure, shortened: as §1

[19] = tested on: RARa homodimer (NR concentration 270 nM)
Procedure, shortened: as §1

[20] = tested on: RARb:RXRa (NR concentration 270 nM, RXRa partner concentration 90 nM)
Procedure, shortened: as §1

Row | Sequence | PBM binding z-score [1] | PBM binding z-score [2] | PBM binding z-score [3] | PBM binding z-score [4] | PBM binding z-score [5] | PBM binding z-score [6] | PBM binding z-score [7] | PBM binding z-score [8] | PBM binding z-score [9] | PBM binding z-score [10] | PBM binding z-score [11] | PBM binding z-score [12] | PBM binding z-score [13] | PBM binding z-score [14] | PBM binding z-score [15] | PBM binding z-score [16] | PBM binding z-score [17] | PBM binding z-score [18] | PBM binding z-score [19] | PBM binding z-score [20]
1 | CCGACTGGGGCATAAGGTTATCATAAGCCAGCCC | 0.297 | 0.921 | -0.134 | 0.498 | -1.15 | 1.94 | 2.31 | 3.06 | 1.39 | 3.18 | 2.88 | 3.27 | -0.987 | -0.567 | 1.33 | 0.386 | 0.0103 | 1.34 | -0.22 | 1.32
2 | TTATATAGGTAAATGCTAGGTGAAAGTCCGATCT | 0.733 | 0.69 | 0.375 | 0.64 | 0.108 | 2.18 | 2.61 | 2.59 | 1.97 | 2.34 | 6.27 | 5.32 | 1.86 | 2.12 | 1.28 | 0.481 | 0.535 | 0.686 | 1.58 | 0.351
3 | CGATCTAGGTCATTGACAGGACAGTGAATAGTAA | 4.68 | 2.86 | 0.511 | 2.07 | 0.134 | 4.52 | 6.86 | 6.06 | 3.13 | 5.68 | 7.84 | 7.9 | 1.48 | 1.96 | 1.92 | 1.64 | 0.255 | 2.35 | 0.361 | 3.61
4 | TCTTGTAGATCAGCAGGTTAAGAATGCTGGCCAA | -0.0205 | 0.0347 | -0.38 | 0.151 | -0.573 | 0.607 | -0.224 | 1.26 | 2.68 | 2.04 | 1.36 | 0.428 | -0.195 | -0.491 | 0.12 | 0.00264 | -0.0255 | 0.239 | -0.0617 | 0.12
5 | CCAGACAGGTGAGAATGTAACTCAGCCTCGATTA | -0.153 | -0.116 | -0.13 | -0.00314 | -0.187 | 0.0169 | 0.376 | -0.212 | -0.0571 | -0.437 | 0.965 | 0.029 | -1.25 | 0.0266 | 0.565 | -0.276 | 0.0874 | -0.141 | 1.11 | 0.234
6 | GGAACGAGGGCAAAGTTAATAGCATCTGTCGACG | 1.04 | 0.812 | -0.00751 | 0.878 | -0.23 | 3.62 | 5.8 | 6.25 | 4.67 | 6.67 | 4 | 4.19 | 0.116 | -0.54 | 0.877 | 1.19 | 0.225 | 1.24 | 0.00739 | 2.55
7 | CCTGCTGGGCCACGAAAGGTCATTGATTCAGTGA | 3.41 | 5.49 | 4.48 | 4.19 | 0.0525 | 4.2 | 1.59 | 3.23 | 0.385 | 2.27 | 1.93 | 2.25 | -0.596 | -0.339 | 5.05 | 5.52 | 1.38 | 5.76 | 2.23 | 4.05
8 | CAAACTAGGTCACAGAGGTCAAAGTACGTGCGTA | 7.52 | 6.76 | 7.47 | 6.46 | 2.46 | 6.64 | 10.3 | 8.39 | 6.94 | 8.5 | 8.25 | 9.23 | 3.28 | 3.36 | 6.01 | 7.09 | 11.9 | 7.54 | 2.98 | 5.38
9 | CTTGCTAGGTCAATGGTCAGCTAAAGCAGCTCGC | 2.93 | 2.77 | 0.107 | 1.33 | -0.0348 | 3.41 | 5.43 | 5.94 | 4.16 | 5.69 | 5.14 | 4.93 | -0.161 | 0.902 | 0.936 | 0.794 | -0.623 | 1.83 | -0.394 | 3.79
10 | CGTCCAAGGTCATAGGAGGTCAGTGATGACAGAT | 7.57 | 7.22 | 5.1 | 5.96 | 1.02 | 5.77 | 5.63 | 5.82 | 2.23 | 4.02 | 3.37 | 4.38 | 0.469 | 0.243 | 3.94 | 6.6 | 3.48 | 5.69 | 2.24 | 5.32
11 | TGAATGAGGATAAAGATCAGGGAACGTGGCGTCG | 0.0362 | -0.419 | -0.157 | -0.514 | -0.0964 | 1.03 | 1.87 | 3.78 | 2.17 | 3.5 | -0.598 | 0.0508 | -0.331 | -0.373 | -0.144 | -0.614 | -0.0385 | -0.537 | -0.101 | -0.238
12 | GGAACGGGGGCAAAGTTGATAGCATCTGTCGACG | 3.75 | 3.32 | 0.259 | 4.64 | 6.22 | 5.56 | 9.31 | 8.52 | 9.53 | 9.94 | 4.07 | 6.45 | 10.3 | 11.6 | 2.01 | 3.21 | 1.78 | 3.47 | 0.888 | 3.27
13 | ACAGACTGGTGAGTGAAGGTAACTCAGCTGGACG | -0.31 | -0.557 | -0.264 | -0.755 | -0.871 | -0.552 | 0.259 | -0.5 | -0.557 | -0.438 | -0.695 | -0.409 | -0.15 | -0.348 | 0.0199 | -0.565 | -0.163 | -0.434 | -0.0964 | -0.281
